The source of these data is PubChem BioAssay AID529 (NMMLSC, 2006).

Each structure is given as a SMILES string. The whole screen tested about 24,000 compounds, of which about 50 (0.2%) were called active. Not shown: some 9% with an inconclusive outcome. The sample as a whole holds a higher share of actives than the screen did. A number with no mark means an inactive call.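 The calls were made as follows: active = inhibition above 50%; inconclusive = compound itself fluorescent, judged against control cell fluorescence; inactive = the rest.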

Integrin alpha-4 (Homo sapiens), sequence (P13612 whole entry, looked up): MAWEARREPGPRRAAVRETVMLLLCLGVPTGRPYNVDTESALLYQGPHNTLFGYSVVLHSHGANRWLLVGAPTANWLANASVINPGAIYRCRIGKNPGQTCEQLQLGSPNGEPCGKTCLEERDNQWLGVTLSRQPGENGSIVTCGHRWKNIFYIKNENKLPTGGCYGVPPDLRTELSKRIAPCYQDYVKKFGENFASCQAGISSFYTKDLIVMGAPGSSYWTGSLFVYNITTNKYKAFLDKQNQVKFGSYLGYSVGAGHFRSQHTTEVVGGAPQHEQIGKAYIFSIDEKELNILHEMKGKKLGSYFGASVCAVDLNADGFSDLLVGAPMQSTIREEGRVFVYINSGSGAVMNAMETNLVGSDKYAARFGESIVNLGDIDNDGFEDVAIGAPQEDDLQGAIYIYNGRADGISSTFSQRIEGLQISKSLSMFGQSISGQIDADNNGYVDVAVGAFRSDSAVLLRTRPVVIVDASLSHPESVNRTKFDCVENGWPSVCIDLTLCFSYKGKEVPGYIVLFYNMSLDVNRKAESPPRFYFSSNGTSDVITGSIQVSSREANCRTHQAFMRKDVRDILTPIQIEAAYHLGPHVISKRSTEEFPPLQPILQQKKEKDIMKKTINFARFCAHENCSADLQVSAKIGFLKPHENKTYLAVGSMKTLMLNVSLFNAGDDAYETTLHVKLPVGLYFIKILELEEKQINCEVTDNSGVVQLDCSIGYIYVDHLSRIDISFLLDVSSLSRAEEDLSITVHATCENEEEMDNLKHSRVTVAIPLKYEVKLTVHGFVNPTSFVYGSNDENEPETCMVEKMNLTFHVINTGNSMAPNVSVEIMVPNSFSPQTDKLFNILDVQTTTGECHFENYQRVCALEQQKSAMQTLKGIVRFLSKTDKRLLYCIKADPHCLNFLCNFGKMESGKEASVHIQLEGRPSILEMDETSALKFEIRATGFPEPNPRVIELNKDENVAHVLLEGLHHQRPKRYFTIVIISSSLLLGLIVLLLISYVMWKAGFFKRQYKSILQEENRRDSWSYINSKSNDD

This experiment addresses Integrin alpha-4 (Homo sapiens) (UniProt P13612). The experiment in a line: inhibitors of LDV-FITC binding to Mn2+-activated VLA-4, primary screen, Jurkat cells (AID 529).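 Also: 0% = Mn2+ stimulated cells lacking compound and 100% = ligand binding without Mn2+.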 The following applies: LDV-FITC binding with Mn2+, flow cytometry, stronger effect = higher value, 100% = Mn2+-driven binding gain fully reversed, screened at 10 µM (by protocol).
Regarding `CCCS(=O)(=O)N1CCN(C(=O)c2cccs2)CC1`, the inhibition (commonly the drop in the measured response relative to a control, in per cent) was -15%.

For the compound `Cc1ccc(NC(=O)C2CCCN(S(=O)(=O)c3c(C)noc3C)C2)c(C)c1` (stereo unspecified), the inhibition is -21%.

In the case of `Cc1ccccc1C(=O)NCCN=C1NS(=O)(=O)c2ccccc21`, the inhibition was -4%.

Regarding `CCN(CC(=O)Nc1ccc2c(c1)OCCO2)Cc1cc(=O)oc2cc(C)c(C)cc12`, the inhibition was -1.5%.

`COc1ccc(CNC(=O)C2CCN(S(=O)(=O)N3CCOCC3)CC2)cc1`: the inhibition is 3%.

Take `CCCS(=O)(=O)C(=C1Nc2ccccc2N1)S(=O)(=O)CCC`: the inhibition is 0%.

As to `Cc1cc(NC(=O)CSCc2nc(-c3cccc(Cl)c3)oc2C)no1`, the inhibition was 5%.

As to `O=C(Nc1nc2ccc(S(=O)(=O)N3CCCC3)cc2s1)C1CCCO1` (stereo unspecified), the inhibition is -33.5%.

For `COc1ccccc1CNC(=O)Cn1cc2c(n1)CCCC2`, the inhibition was -2%.

As for `COc1cccc(NC(=O)Nc2nnc(N3CCCCC3C)s2)c1` (stereo unspecified), the inhibition is -4%.

Take `Cc1ccc(C(=O)N(CN2CCCC2=O)c2ccc(F)cc2)cc1`: the inhibition was -10%.

Take `CCOC(=O)C1CCN(C(=O)CC2C(=O)N(Cc3ccccc3)C(C)c3nc4ccccc4n32)CC1` (stereo unspecified): the inhibition was 8%.

In the case of `O=C(CC(Cc1ccccc1)C(=O)O)NCCc1ccc2c(c1)OCO2` (stereo unspecified), the inhibition was -16%.

`O=C(CCn1c(=O)oc2ccccc21)Nc1ccon1`: the inhibition was -16%.

For the compound `COc1ccccc1N1CCN(Cc2nnnn2CCc2ccccc2)CC1`, the inhibition was -8%.

Take `O=C(NCCCN1CCN(Cc2ccccc2)CC1)C1CCN(S(=O)(=O)N2CCCC2)CC1`: the inhibition is -27%.

With `Brc1cnc(N2CCCC2)nc1N1CCCCC1`, the inhibition was -21%.

In the case of `CCn1c(=O)cc(SCC(=O)NCc2ccc3c(c2)OCO3)c2ccccc21`, the inhibition is 5%.

On to `COc1ccc(C2OC(=O)CC2C(=O)NC(C)C)cc1` (stereo unspecified), for which the inhibition was 6%.

For the compound `Cc1cccn2c(=O)c3cc(C(=O)N4COCC4(C)C)n(C)c3nc12`, the inhibition was -28%.

For the compound `COc1cccc(N2C(=O)C3CCCN3C2c2ccc(F)cc2)c1` (stereo unspecified), the inhibition was -5%.

`Cc1cc(N2C(=O)c3ccc(C(=O)NCc4ccccc4)cc3C2=O)no1`: the inhibition is 3%.

Take `CC(Sc1sc(=S)sc1SC(C)C(=O)O)C(=O)O` (stereo unspecified): the inhibition is -53.5%.

In the case of `N#CCCn1cnc2ccccc21`, the inhibition is -16.5%.

Consider `Cc1cccc(CSc2nnc(Cn3c(=O)sc4ccccc43)n2C)c1`, for which the inhibition is 2%.

As to `O=C(NCc1ccccn1)c1cnc2sccn2c1=O`, the inhibition is -2%.

In the case of `O=C(O)C1CCN(S(=O)(=O)N2CCOCC2)CC1`, the inhibition is 0%.

`Cc1ccc(C2CC(=O)NC(SCC(=O)OCc3ccccc3)=C2C#N)o1` (stereo unspecified): the inhibition is -24%.

As for `CCOC(=O)C1(c2ccccc2)NC(c2ccc(N(C)C)cc2)C2C(=O)N(C)C(=O)C21` (stereo unspecified), the inhibition is -13%.

Regarding `O=C(CN1C(=O)CCS(=O)(=O)c2ccccc21)NCc1ccc(F)cc1`, the inhibition is -3%.

Take `O=C(CN1CCN(CC(=O)Nc2ccc3c(c2)OCO3)CC1)Nc1ccc(F)cc1`: the inhibition is 14%.

In the case of `Cc1cc(C)cc(N(CC(=O)NCC2CCCO2)S(=O)(=O)c2c(C)noc2C)c1` (stereo unspecified), the inhibition was -10%.

`CCn1cc(C(=O)N2CC=C(c3ccccc3)CC2)c(=O)c2ccc(C)nc21`: the inhibition was 4%.

`COc1ccc(NC(=O)c2c(SC)nsc2SC)cc1`: the inhibition was -23%.

Turning to `CCN(CC)CCNC(=O)Cn1cnc2sc(C)c(S(=O)(=O)N3CCOCC3)c2c1=O`, the inhibition is 0%.

On to `CCC(C)(C(=O)NC1CCCC1)N(C(=O)CNC(C)=O)c1ccc(C)cc1` (stereo unspecified), for which the inhibition was -12%.

For the compound `COC(=O)Cn1c(=NC(=O)CSCC(=O)Nc2cc(C)on2)sc2ccccc21`, the inhibition was -10.5%.

For `CCOc1ccc(Cn2nnc(C(=O)NCc3ccccc3)c2N)cc1`, the inhibition was -1%.

For the compound `Cc1nc2ncnn2c(C)c1CCC(=O)N1CCN(C(=O)c2ccco2)CC1`, the inhibition is 10%.

Turning to `C=CCSc1nnc(Cn2c(=O)sc3ccccc32)n1C`, the inhibition is 5%.

Regarding `Cc1cc(=O)n2nc(N3CCCC(C(=O)N4CCN(C)CC4)C3)sc2n1` (stereo unspecified), the inhibition is -12.3%.

`N#CC1=C(N)Oc2cc(O)ccc2C1C1CCCCC1` (stereo unspecified): the inhibition is -8%.

On to `O=C(C(Cc1ccccc1)n1cccc1)N1CCN(C2CCCCC2)CC1` (stereo unspecified), for which the inhibition was 15%.

As for `O=C(NC(=O)c1ccc(Cl)c(Cl)c1)OC1CCS(=O)(=O)C1` (stereo unspecified), the inhibition is -4%.

Take `Cc1cccn2c(=O)c3cc(C(=O)NCc4ccccn4)n(C)c3nc12`: the inhibition was 52% (active).

On to `Cn1c(=O)cc(SCC(=O)N2CCCC2)c2cc(Cl)ccc21`, for which the inhibition was 2%.

Turning to `Cc1cccc2c1N(CC(=O)OC(C)C)C(=O)C2=O`, the inhibition is 10.7%.

For the compound `CSC1=NCCN1C(=O)c1ccc(S(=O)(=O)N2CCOCC2)cc1`, the inhibition is 1%.

For `CN(C)S(=O)(=O)c1cccc(C(=O)Nc2cccnc2)c1`, the inhibition was -37.5%.

Turning to `Cc1ccc(NC(=O)CN(C)S(=O)(=O)c2cnc[nH]2)cc1C`, the inhibition was 1%.

As for `COc1cccc(OCC(=O)Nc2ccccc2C(N)=O)c1`, the inhibition is -12%.

Regarding `CCOc1ccc(C(=O)N(Cc2ccc(N(C)C)cc2)C2CCS(=O)(=O)C2)cc1` (stereo unspecified), the inhibition was -24.5%.

`O=C(c1ccccc1)c1cccn1CC(=O)N1CCN(c2ccc(F)cc2)CC1`: the inhibition is 49%.

Turning to `COc1ccccc1C(=O)NCCn1cc(SCC(=O)NCc2ccco2)c2ccccc21`, the inhibition was -4%.

With `CCCn1cc(SCC(N)=O)c2ccccc21`, the inhibition is -4%.

As to `COCCCNC(=O)c1ccc2c(c1)ncn2-c1ccccc1OC`, the inhibition was -35%.

Take `Cc1cccc(N2CCN(S(=O)(=O)c3ccc4c(c3)c(=O)n(C)c(=O)n4C)CC2C)c1` (stereo unspecified): the inhibition was -4%.

As for `CCCCC(CC)C(=O)Nc1ccc(Cl)cn1` (stereo unspecified), the inhibition is -17.5%.

On to `CCOC(=O)c1ccn(-c2nc(-c3ccco3)cc(C(F)(F)F)n2)n1`, for which the inhibition is -5%.

For the compound `CCOC(=O)N1CCC(NC(=O)CN2C(=O)COc3ccc(C(C)(C)C)cc32)CC1`, the inhibition was 7%.

In the case of `CCOC(=O)N1CCN(C(=O)c2cn(C)c3ccc(S(=O)(=O)N4CCCC4)cc3c2=O)CC1`, the inhibition was -13%.
